# Compound activity deposited in PubChem BioAssay by National Center for Advancing Translational Sciences (NCATS).
# Compounds with a hit are over-represented: about 8% of the library has one in this group of screens.
# MCF10A rerep – DNA re-replication induction in MCF 10a cells; Potency, µM (series often up to 46.1 µM), hits mostly activators; 350,000 tested, 2.9% active; MCF 10A DNA re-replication, Hoechst nuclear intensity, 48 h; further: nearly all actives have a fitted effect of over 50% in size
# SW480 rerep – DNA re-replication induction in SW480 cells | Potency, µM (doses to about 46.1 µM), hits mostly activators | AID 624297 | SW480 DNA re-replication, Hoechst DNA content imaging, 48 h | 340,000 tested, 1.8% active; further: nearly all actives have a fitted effect of over 55% in size
#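 Compounds, transferred as 23 nL by pin tool, were incubated with cells for 48 hr; DNA content per nucleus was then quantified by Hoechst staining and fluorescence plate imaging.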
# KB-V1 cytotox – kills drug-selected multidrug resistant KB-V1 cells. KB-V1 MDR cells viability, CellTiter-Glo, 72 h. Potency, µM (top dose mostly 46.1 µM), usual class: cytotoxic. 400,000 tested, 3.4% active. AID 1347076; further: nearly all actives have a fitted effect of over 60% in size
#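 KB-V1 MDR subline cells in DMEM (phenol-red free, 10% FBS) exposed to compounds in qHTS concentration series for 72 h at 37 degrees C. Viability read by CellTiter-Glo luminescence; concentration-effect curves fitted after normalization and correction.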
# KB-3-1 cytotox – KB-3-1 parental cell cytotoxicity; KB-3-1 viability, CellTiter-Glo ATP luminescence, 72 h; Potency, µM (series often up to 46.1 µM), usual class: cytotoxic; 400,000 tested, 1.4% active; further: nearly all actives have a fitted effect of over 60% in size
#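 KB-3-1 parental drug-naive adenocarcinoma cells in DMEM/10% FBS, incubated 72 h at 37 C with pin-transferred compounds across a concentration series. Viability by CellTiter-Glo luminescence; concentration-response curves fitted after normalization.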
# HT1080NT lethal – kills 2HG-producing HT-1080-NT fibrosarcoma cells; 360,000 tested, 1.6% active; Potency, µM (titrated, usually from 46.1 µM), actives largely listed as cytotoxic; HT-1080-NT fibrosarcoma viability, CellTiter-Glo ATP luminescence, 48 h;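 further: NT is the 2HG producing partner of a matched IDH1 knockdown line; nearly all actives have a fitted effect of over 55% in size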
#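 Viability by CellTiter-Glo luminescence after 48 h compound exposure at 37C of HT-1080-NT cells (750/well, RPMI, 5% FBS). % activity scaled between DMSO wells and medium-only wells, then curve-fitted and categorized by curve class.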
# HT1080 IDH1KD tx – kills HT-1080 cells with IDH1 knockdown | HT-1080 IDH1 knockdown viability, ATP luminescence, 48 h | Potency, µM (doses to about 46.1 µM), hits mostly cytotoxic | 360,000 tested, 2% active
#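 Knockdown cells (IDH1KD HT-1080) received compounds 2 h after plating at 750 cells/well and were kept 48 h at 37 °C in 5% FBS RPMI. A CellTiter-Glo luminescence read gave % activity for curve fitting.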
# A number is an active result; i = inactive; ? = inconclusive; nt = no result given. The call rests on the fitted dose curve; in most records, active means well fitted curve in the direction sought with a large enough effect; inconclusive means small, poorly fitted or top-dose-only effect, or another doubt; inactive means no such curve, though single readings can be large; an effect the other way counts as inactive or inconclusive.
SMILES,MCF10A rerep,SW480 rerep,KB-V1 cytotox,KB-3-1 cytotox,HT1080NT lethal,HT1080 IDH1KD tx
Cc1cc2cc(CN(Cc3ccco3)C(=S)NCC3CCCO3)c(=O)[nH]c2cc1C (configuration not stated),i,i,9.2µM,i,i,i
O=C(Nc1cccc2ccccc12)c1cnn2c1NC(=C1CC1)C=C2C(F)F,nt,nt,i,i,nt,nt
CC(C)c1ccc(C(=O)N2CCCC(c3cc(C(=O)Nc4ccccc4Cl)no3)C2)cc1 (configuration not stated),nt,nt,?,18µM,i,i
CC(=O)c1cccc(-n2c(=O)c3c4c(sc3n(Cc3ccccc3Cl)c2=O)CN(C(C)=O)CC4)c1,nt,nt,i,i,nt,nt
Nc1c(C(=O)NCC2CCCO2)c2nc3ccccc3nc2n1-c1ccccc1 (configuration not stated),?,?,?,i,?,?
CC(=O)/C(=N/Nc1ccccc1)Sc1nnc(CCc2ccccc2)n1-c1ccccc1,i,?,23.1µM,i,i,i
CCOc1ccc2nc(NCCNC(=O)c3cc(OC)c(OC)c(OC)c3)c(C#N)cc2c1,23µM,6.5µM,i,i,i,i
COc1cc(NC(=O)c2cccnc2Sc2ccc(Cl)cc2)cc(OC)c1OC,i,i,5.2µM,i,i,i
NC(=O)c1c(NC(=O)c2c(F)cccc2F)sc2c1CCN(Cc1ccccc1)C2,25.9µM,i,i,?,i,i
O=C1OC(c2ccccc2)Cc2cc(C(=O)N3CCN(c4ccc(F)cc4)CC3)ccc21 (configuration not stated),i,i,?,i,i,i
N#Cc1ccc(/C=C/C(=O)c2ccccc2)cc1,21µM,i,i,i,?,?
NS(=O)(=O)c1ccc(N2N=C(c3ccc(Br)cc3)CC2c2ccc(F)cc2)cc1 (configuration not stated),1.8µM,?,?,?,6.5µM,12µM
CCN(CC)c1ccc(S(=O)(=O)N2CCOCC2)cc1NC(=O)Cn1nc(C)c([N+](=O)[O-])c1C,i,i,i,i,i,i
COc1cccc(-c2cc(=O)c3cc(NC(=O)c4ccc(Cl)cc4)ccc3[nH]2)c1,?,?,i,1.3µM,i,i
O=C1NC(=O)/C(=C/c2cccc([N+](=O)[O-])c2)N1,i,i,i,?,i,i
O=C(Nc1cc2c(cc1Cl)OCCCO2)c1ccc(F)cc1,i,i,16.4µM,i,i,i
COc1cc2c(cc1OC)C(=S)NC(C)(C)C2,i,?,i,i,10µM,?
CC(C)(C)c1ccc(C(=O)CC(=O)c2cc(Cl)ccc2O)cc1,?,?,2.6µM,5.8µM,?,?
N#Cc1nc(-c2ccc(OCc3ccccc3Cl)cc2)oc1N1CCC(C(N)=O)CC1,nt,nt,?,i,nt,nt
Cn1c(=O)c2c(nc(Br)n2Cc2ccccc2Cl)n(C)c1=O,i,i,i,i,i,i
N#C/C(=C\c1ccc(Cl)cc1)C(=O)NCC1CCCO1 (configuration not stated),nt,nt,i,i,nt,nt
CCCOc1ccc2c3c(c(=O)oc2c1OCCC)CCCC3,i,i,i,i,i,i
CN(Cc1cc(Cl)cc(Cl)c1)CC(C(=O)c1ccccc1)c1ccccc1 (configuration not stated),16µM,13µM,i,?,i,?
Cc1nn(C(C)(C)C)c(OC(=O)c2ccc3c(c2)OCO3)c1S(=O)(=O)c1ccccc1,?,?,i,i,20.6µM,?
CCN1C(=O)/C(=C/c2ccc(C)o2)N(C)C1=S,?,18µM,?,i,i,i
SMILES,MCF10A rerep,SW480 rerep,KB-V1 cytotox,KB-3-1 cytotox,HT1080NT lethal,HT1080 IDH1KD tx
CC[C@]12c3[nH]c4cc(-c5ccco5)ccc4c3CCN1C(=O)[C@@H](CC(=O)NCc1ccc(OC)c(OC)c1)C[C@@H]2C(=O)N1CCN(C(=O)c2ccco2)CC1,i,4.1µM,i,i,i,i
NC(=O)C1CCCN1Cc1ccc2c(c1)OCO2 (configuration not stated),i,i,i,?,i,i
CCOc1ccccc1N1CCN(Cc2ccc(OC)c(OC)c2OC)CC1,i,i,18.4µM,i,i,i
CC(C)C(Cl)=NOC(=O)Nc1ccc(F)cc1,3.3µM,?,i,i,i,16µM
CCc1nc2ccc(C(=O)N3CCN(S(=O)(=O)CC)CC3)cn2c1N(C)CCC(C)C,nt,nt,i,i,i,i
CCCc1nc2c3ccccc3ccn2c1Cc1ccc(C)cc1,nt,nt,i,i,?,?
